Data as given in PubChem BioAssay AID1851 (National Center for Advancing Translational Sciences (NCATS), 2009).
The whole screen tested about 16,000 compounds, of which about 4,000 (25%) were called active. About 26% were inconclusive and are not listed. Only a sample is shown. A number with no mark means an inactive call. Calls come from the whole dose curve; as a rule, active = well fitted curve in the direction sought with a large enough effect; inconclusive = small, poorly fitted or top-dose-only effect, or effect the other way; inactive = no such curve, though single readings can be large or run the other way.

biological target: Cytochrome P450 2C9 (Homo sapiens) (UniProt P11712); test: Cytochrome panel assay with activity outcomes; details: recombinant CYP, pro-luciferin dealkylation, luminescence, p450-cyp2c9; series mostly up to 57.1 µM
Sequence (P11712 whole entry, looked up): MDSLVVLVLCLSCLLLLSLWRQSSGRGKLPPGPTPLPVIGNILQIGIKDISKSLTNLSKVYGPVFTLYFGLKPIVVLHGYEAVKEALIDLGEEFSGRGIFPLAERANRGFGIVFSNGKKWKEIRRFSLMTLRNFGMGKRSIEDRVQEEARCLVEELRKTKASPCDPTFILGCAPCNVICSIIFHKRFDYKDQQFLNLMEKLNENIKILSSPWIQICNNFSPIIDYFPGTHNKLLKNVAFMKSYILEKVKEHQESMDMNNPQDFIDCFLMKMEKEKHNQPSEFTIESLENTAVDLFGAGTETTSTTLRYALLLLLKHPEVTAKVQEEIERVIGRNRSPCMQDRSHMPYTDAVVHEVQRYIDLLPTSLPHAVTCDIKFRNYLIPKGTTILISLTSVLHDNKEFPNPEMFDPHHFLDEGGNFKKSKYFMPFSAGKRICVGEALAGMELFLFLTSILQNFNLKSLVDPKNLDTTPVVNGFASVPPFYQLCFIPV
% is set by controls: 0 for no effect and ±100 for the full control effect.

| Structure (SMILES) | AC50 | activity, negative = inhibition |
| --- | --- | --- |
| CCOC(=O)N/N=C1/C[C@@H](O)[C@@H](O)[C@@H]2[C@@H]3C(=O)N(Cc4ccc5c(c4)OCO5)C(=O)[C@H]3CC[C@H]12 |  | -5.83% [at 11.4 µM] |
| CN(Cc1ccco1)c1cc(-c2ccc3c(c2)OCO3)ncn1 |  | -13% [at 2.29 µM] |
| CCN(CC)CCC[C@H](C)Nc1c2ccc(Cl)cc2nc2ccc(OC)cc12 | inactive |  |
| CC[N+](CC)(CC)CC[C@](O)(c1ccccc1)C1CCCCC1 |  | -9.66% [at 25.6 µM] |
| Cn1c([N+](=O)[O-])cnc1CN1CCN(CCO)CC1 |  | 8.6% [at 11.4 µM] |
| C=CCc1cc(C=O)cc(OC)c1OCc1ccc(Cl)cc1 | 8.91 µM (active) |  |
| N/C(CC(=O)Nc1cc(C(F)(F)F)ccc1Cl)=N\O |  | 11.2% [at 11.4 µM] |
| C[C@@H](C(=O)O)c1ccc(-c2ccccc2)c(F)c1 | 10 µM (active) |  |
| NCCNc1ncnc2ccc(Cl)cc12 |  | 6.44% [at 11.4 µM] |
| CCOC(=O)N1CCN(C(=O)c2ccc3nc(N4CCC(C)CC4)sc3c2)CC1 | 2.51 µM (active) |  |
| COc1ccc(C(=O)N2CCC3(CCCN(Cc4ccncc4)C3)CC2)cc1 | 3.16 µM (active) |  |
| COCC(=O)N1CCC2(CCN(Cc3ccncc3)CC2)CC1 | 0.398 µM (active) |  |
| CCOC(=O)c1cnc2c(cnn2C)c1NCCCN(C)C | inactive |  |
| CCCCN(C(=O)Nc1ccc(OCC)cc1)C1CCN(C(C)=O)CC1 | inactive |  |
| COC(=O)[C@H](C)[C@@H]1C[C@@]1(C)[C@@H](NC(=O)OCc1ccccc1)c1ccccc1 | 5.01 µM (active) |  |
| COc1ccccc1CNCc1cccs1 | inactive |  |
| CN(C)c1ncc2nc(-c3ccc(F)cc3)c(=O)n(C)c2n1 | inactive |  |
| O=C(O)[C@@H]1CCCN1Cc1cc2ccccc2c2ccccc12 |  | -0.145% [at 11.4 µM] |
| Cc1ccccc1-c1nc(N2CCN(C)CC2)c2ccccc2n1 |  | 5.44% [at 2.29 µM] |
| CCCCOC(=O)c1cc2c(cn1)[nH]c1ccccc12 | 7.94 µM (active) |  |
| Cc1cccn2c(/C=N/OCc3cccc(F)c3)c(-c3ccc(Cl)cc3)nc12 | 6.31 µM (active) |  |
| O=C(CCCCCn1c(=S)[nH]c2cc3c(cc2c1=O)OCO3)N1CCN(C2CCCCC2)CC1 | 1.12 µM (active) |  |
| Oc1ccc([C@@H]2CNCc3sccc32)cc1O | inactive |  |

| Structure (SMILES) | AC50 | activity, negative = inhibition |
| --- | --- | --- |
| Cc1cnc(CNc2ncnc3ccc(-c4ccc(N(C)C)cc4)cc23)cn1 |  | -3.84% [at 2.29 µM] |
| Cc1cc(C)cc(NC(=O)C/C(N)=N/O)c1 | inactive |  |
| CN1[C@@H]2CC[C@H]1CC(OC(=O)c1c[nH]c3ccccc13)C2 (some centres not stated) | inactive |  |
| CC(CCC(=O)O)(c1cc(Br)c(O)c(Br)c1)c1cc(Br)c(O)c(Br)c1 | 3.16 µM (active) |  |
| C[C@H](N)CCCC(C)(C)O |  | -15.2% [at 25.6 µM] |
| Nc1nc2c(ncn2COCCO)c(=O)[nH]1 | inactive |  |
| CC(C)(C)c1ccc(COC(=O)CNC(=O)CNC(=O)Cc2ccccc2)cc1 | inactive |  |
| O=C1[C@H]2[C@H]3[C@H](O)[C@H](O)C/C(=N/OCc4ccccc4)[C@@H]3CC[C@@H]2C(=O)N1Cc1ccc2c(c1)OCO2 |  | -27.6% [at 11.4 µM] |
| CS[C@]12C(=O)C[C@]3(C)[C@@H](CC[C@@]3(O)C(=O)CO)[C@@H]1CCC1=CC(=O)CC[C@]12C |  | 11.9% [at 11.4 µM] |
| COc1ccc(NC(=O)CSc2nnc(Cc3cccn3C)n2CCc2ccccc2)c(OC)c1 | 11.2 µM (active) |  |
| Cc1ccc(N(C(=O)C(F)(F)F)C(C(=O)NC2CCCCC2)c2cccs2)cc1C (configuration not stated) | inactive |  |
| Cc1ccc(C)c(N/C(N)=N/c2nc(C)cc(C)n2)c1 | inactive |  |
| CCCC[C@H](CC)CN1CN(C[C@@H](CC)CCCC)CC(C)(N)C1 |  | -3.68% [at 25.6 µM] |
| O=c1ccc(NS(=O)(=O)c2ccc(Cl)cc2)cn1Cc1ccc(Cl)c(Cl)c1 | 1.78 µM (active) |  |
| O=C(O)CCCc1ccc2ccc3ccccc3c2c1 |  | 17.3% [at 11.4 µM] |
| CC[C@@H](CS(=O)(=O)O)[N+](=O)[O-] |  | 5.26% [at 11.4 µM] |
| Cc1ccc(C(=O)c2ccc(CC(=O)O)n2C)cc1 |  | 16.9% [at 25.6 µM] |
| Cc1ncc2c(c1O)COP(=O)(O)OC2 | inactive |  |
| O=C(Nc1ccccc1C(=O)Nc1ccc2c(c1)OCO2)c1ccco1 | 1.41 µM (active) |  |
| CCOC(=O)Cc1csc(NC(=O)CCCCCN2C(=O)c3ccccc3C2=O)n1 | 1.26 µM (active) |  |
| CCNc1ncc2nc(-c3ccc(Cl)cc3)c(=O)n(C3CC3)c2n1 | inactive |  |
| C=CCNS(=O)(=O)c1cccc2cc(C(=O)O)c(O)cc12 | 2.82 µM (active) |  |
| C/C(=C(/CCO)SSC[C@@H]1CCCO1)N(C=O)Cc1cnc(C)nc1N |  | 15.4% [at 25.6 µM] |

| Structure (SMILES) | AC50 | activity, negative = inhibition |
| --- | --- | --- |
| COCCNc1ncnc2ccc(-c3c(C)noc3C)cc12 |  | 7.8% [at 2.29 µM] |
| CC(C)Oc1cccc(-n2c(CCc3c[nH]c4ccc(Br)cc34)nc3ccccc3c2=O)c1 | inactive |  |
| Cc1ccc(-n2c(N)c(C(=O)NCc3ccco3)sc2=S)cc1 | 14.1 µM (active) |  |
| CCOC(=O)c1sc(NC(=O)CSc2nc(C)cc(C)c2C#N)c(C#N)c1C | 1 µM (active) |  |
| Cc1ccc2c(c1)N[C@H](c1ccc(C(=O)O)cc1)c1cccn1-2 |  | -25.1% [at 11.4 µM] |
| Cc1c(N(C)CS(=O)(=O)O)c(=O)n(-c2ccccc2)n1C |  | -0.666% [at 25.6 µM] |
| O=[N+]([O-])/C=C\c1cc2ccccc2[nH]1 |  | 11.3% [at 11.4 µM] |
| CC(C)OC(=O)CN1CCN(C2c3ccccc3-c3ccccc32)CC1 | 14.1 µM (active) |  |
| Nc1ccc(C(=O)C[C@H](N)C(=O)O)cc1O |  | -13.6% [at 11.4 µM] |
| COC(=O)CCSc1cc([N+](=O)[O-])cc2c1c(C1OCCS1)nn2-c1ccccc1 (configuration not stated) | 10 µM (active) |  |
| Cc1cc(C(=O)CSc2nnc(-c3ccccc3)o2)c(C)n1CC1COc2ccccc2O1 (configuration not stated) | 3.55 µM (active) |  |
| c1ccc2nc(C3=NCCN3)ccc2c1 | inactive |  |
| CCOC(=O)c1cc2c(C(F)(F)F)cc(-c3ccccc3)nc2o1 | 2.24 µM (active) |  |
| COc1ccc2c3c(ccc2c1)N[C@H](C(=O)O)CC3 |  | -0.255% [at 11.4 µM] |
| CC(=O)NCCNc1ncnc2ccc(-c3ccc4c(c3)OCO4)cc12 |  | 5.09% [at 2.29 µM] |
| C[C@@H](CCc1ccc(O)cc1)NCCc1ccc(O)c(O)c1 | inactive |  |
| N#CCCn1c(=O)c(-c2cccc(C#N)c2)nc2cnc(N3CCOCC3)nc21 | inactive |  |
| N#Cc1cccc(-c2nccc(NCc3cccnc3)n2)c1 |  | -11.5% [at 2.29 µM] |
| O=[n+]1c2c(n([O-])c3cc(F)c(F)cc31)CCCC2 | inactive |  |
| O=C(c1ccc(COc2ccc(F)cc2)o1)n1cccn1 | 17.8 µM (active) |  |
| Cc1ccc2nc(NC(=O)CSCC(=O)OCC(=O)c3ccc(Br)cc3)sc2c1 | 14.1 µM (active) |  |
| O=C(Cn1ccnc1[N+](=O)[O-])NCCO | inactive |  |
| Cc1noc(C)c1-c1nccc(N2CCOCC2)n1 |  | 7.39% [at 2.29 µM] |

| Structure (SMILES) | AC50 | activity, negative = inhibition |
| --- | --- | --- |
| COc1ccc(NC(=O)N2CC3(CCN(C(=O)c4c(C)noc4C)CC3)C2)cc1 | inactive |  |
| N[C@H](C(=O)O)c1cc(O)cc(O)c1 | inactive |  |
| COc1ccc(-c2cc(CNC(C)=O)on2)cc1 | inactive |  |
| Fc1cccc(CSc2ncnc3c2ncn3[C@H]2CCCS2)c1 |  | 9.41% [at 11.4 µM] |
| N#Cc1c(-c2ccc(Cl)cc2)nc2n(c1=O)CCCS2 | 12.6 µM (active) |  |
| N#Cc1cc(-c2ccccc2)cnc1Sc1ccc(Cl)cc1 | 3.55 µM (active) |  |
| Cc1cc(C)c[n+](CC(=O)c2cc3ccccc3oc2=O)c1 | inactive |  |
| O=c1c(-c2cccc(Cl)c2)nc2cncnc2n1Cc1ccccc1Cl | 3.98 µM (active) |  |
| Cc1ccc(NC(=O)N/C=C/c2ccco2)cc1C | 15.8 µM (active) |  |
| COC(=O)N1CCC2(CCCN(Cc3nccs3)C2)CC1 | inactive |  |
| COc1ccc(S(=O)(=O)N2CC3C4C=CC(C4)C3C2)cc1 (configuration not stated) | 14.1 µM (active) |  |
| Cc1nc2cnc(N3CCN(C)CC3)nc2n(Cc2ccc(F)cc2)c1=O | inactive |  |
| CNc1csc(C)c(C)c1=O | inactive |  |
| COc1cc(C(=O)N2CCN(C(=O)c3ccccc3)CC2)cc(OC)c1OC | inactive |  |
| C[C@](O)(c1ccccc1)c1nccc2ccccc12 |  | -17.3% [at 11.4 µM] |
| O=C(O)CNC(=O)[C@@H](CS)Cc1ccccc1 | inactive |  |
| Nc1nc(N)nc(CCCc2nc(N)nc(N)n2)n1 |  | 9.16% [at 11.4 µM] |
| O=C(NC[C@@H](O)CO)c1c(I)c(C(=O)NC[C@@H](O)CO)c(I)c(N(CCO)C(=O)CO)c1I | inactive |  |
| CCOc1cc(/C=C2/SC(=O)N(CC(=O)N3CCc4ccccc4C3)C2=O)ccc1OCC(=O)O | 12.6 µM (active) |  |
| COc1ccc(NC(=O)N2CCCC3(CCN(C(=O)c4c(C)noc4C)CC3)C2)cc1 | inactive |  |
| COc1cccc(NC(=O)c2cc(-c3cccnc3)nc3c(Cl)cccc23)c1 | 0.794 µM (active) |  |
| CNC(=O)NC(=O)CSc1nnc(-c2ccco2)n1Cc1ccccc1 | inactive |  |
| O=C(Cn1c(C(F)(F)F)nc2ccccc21)c1ccc(F)cc1 | 3.55 µM (active) |  |
